Test [1] is described as follows: NCI Yeast Anticancer Drug Screen. Data for the rad50 strain (AID 155).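 Note: 0% = growth of vehicle-only cultures of the same strain.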 As to conditions: S. cerevisiae rad50 strain growth inhibition, stronger effect = higher value. The method in brief: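 Readout: growth inhibition relative to vehicle-treated cultures. Compound exposure was carried out in a genetically defined yeast strain deficient in DNA damage repair.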
Test [2] can be described thus: NCI Yeast Anticancer Drug Screen. Data for the mec2-1 strain (AID 157). As to conditions: S. cerevisiae mec2-1 strain, stronger effect = higher value. The gist of the method: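 Growth inhibition is read against vehicle-treated controls after compound exposure of the mec2-1 yeast strain, which is defective in DNA damage repair or cell cycle control.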
Test [3] can be described thus: NCI Yeast Anticancer Drug Screen. Data for the sgs1 mgt1 strain (AID 161).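 Note: 0% = growth of cultures given vehicle only.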 As to conditions: S. cerevisiae sgs1 mgt1 strain, stronger effect = higher value. The method in brief: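 Compounds are added to genetically altered yeast, and growth is compared with cultures given vehicle alone to give percent inhibition.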
A short description of test [4]: NCI Yeast Anticancer Drug Screen. Data for the cln2 rad14 strain (AID 165).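 Note: 0% = growth equal to vehicle treated cultures.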 As to conditions: S. cerevisiae cln2 rad14 strain, stronger effect = higher value. The method in brief: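 Growth inhibition, relative to vehicle-treated controls, is the read-out. The test organism is a yeast strain with defined genetic alterations, cln2 rad14.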
Test [5] in a line: NCI Yeast Anticancer Drug Screen. Data for the bub3 strain (AID 167). To be noted: S. cerevisiae bub3 mutant strain, stronger effect = higher value. The gist of the method: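 Readout: yeast growth inhibition, expressed relative to vehicle-only wells. The test organism is a mutant strain from a panel with lesions in DNA repair or checkpoint genes.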
Test [6] in a line: NCI Yeast Anticancer Drug Screen. Data for the mlh1 rad18 strain (AID 175). As to conditions: S. cerevisiae mlh1 rad18 strain growth inhibition, stronger effect = higher value. The method in brief:
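Cells of a genetically altered yeast strain, deficient in DNA damage repair, were treated with compound. Their growth was then compared with that of vehicle-treated cultures to give inhibition.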

Where [7] appears, read: at 5.0 µM (retest, dose inferred, filed as 0.5).
Setting [8] is: at 50.0 µM (retest, dose inferred, filed as 5.0).

Data on ten compounds can be found in PubChem BioAssay (NCI).

SMILES strings stand for the structures. This is part of a sample that, as a whole, favours compounds with a hit. Of some 79,000 tested, about 15% had one in any assay. A number with no mark means an inactive call. The source made the active and inactive calls. Cut-off read from the data, not from the text of the source: active = growth inhibition above about 70%; inactive = the rest. Where a SMILES comes first, the peptide text is derived from it. [ ]: non-standard residue; d: D form. Nva = CCC[CH](N)C(=O)O

Take `CCCC(N)C(=O)NC(C(=O)O)C(C)C` (stereo not given) (H-[Nva]-Val-OH; configuration not given here): the growth inhibition in test [1] (setting [7]) was -2%; in test [1] (setting [8]), -11%; in test [1] (at 50.0 µM), 38.1%; in test [2] (setting [7]) it was -2%; in test [2] (setting [8]) it was -3%; in test [2] (at 50.0 µM), 51.9%. Moreover, the growth inhibition is 1% in test [3] (setting [7]); -5% in test [3] (setting [8]); 17.1% in test [3] (at 50.0 µM); 1% in test [4] (setting [7]); -5% in test [4] (setting [8]); 86% (active) in test [4] (at 50.0 µM). Besides, the growth inhibition is 2% in test [5] (setting [7]); -3% in test [5] (setting [8]); 62% in test [5] (at 50.0 µM); -2% in test [6] (setting [7]); -9% in test [6] (setting [8]); 8.4% in test [6] (at 50.0 µM).
With `CC12CC(O)C3C(CCC4CCCCC43C)C1CC/C2=N/O` (stereo not given), the growth inhibition in test [1] (setting [7]) is 47%; in test [1] (setting [8]), -10%; in test [1] (at 50.0 µM), 86.6% (active); in test [2] (setting [7]), 45%; in test [2] (setting [8]), 7%; in test [2] (at 50.0 µM), 91.2% (active). Also, the growth inhibition in test [3] (setting [7]) was 27%; in test [3] (setting [8]), 1%; in test [3] (at 50.0 µM) it was 93.3% (active); in test [4] (setting [7]), 8%; in test [4] (setting [8]), -6%; in test [4] (at 50.0 µM), 50.8%. For the same compound, the growth inhibition in test [5] (setting [7]) is 10%; in test [5] (setting [8]), -5%; in test [5] (at 50.0 µM), 93.9% (active); in test [6] (setting [7]), 52%; in test [6] (setting [8]) it was 5%; in test [6] (at 50.0 µM) it was 94.6% (active).
On to `Cn1ncc2c(NCc3ccc(Cl)cc3)nc(Cl)nc21`, for which the growth inhibition in test [1] (setting [7]) is 7%; in test [1] (setting [8]), 97% (active); in test [1] (at 50.0 µM), 98.2% (active); in test [2] (setting [7]), -1%; in test [2] (setting [8]), 98% (active); in test [2] (at 50.0 µM), 96.5% (active). For the same compound, the growth inhibition is 8% in test [3] (setting [7]); 97% (active) in test [3] (setting [8]); 98% (active) in test [3] (at 50.0 µM); 2% in test [4] (setting [7]); 95% (active) in test [4] (setting [8]); 99.2% (active) in test [4] (at 50.0 µM). The growth inhibition is 2% in test [5] (setting [7]); 97% (active) in test [5] (setting [8]); 98.9% (active) in test [5] (at 50.0 µM); 0% in test [6] (setting [7]); 97% (active) in test [6] (setting [8]); 98.5% (active) in test [6] (at 50.0 µM).
As to `CCOc1cc2c(OCc3ccccc3)cc3c4cc(OC)c(OC)cc4c[n+](C)c3c2cc1OC`, the growth inhibition was 98% (active) in test [1] (setting [7]); 99% (active) in test [1] (setting [8]); 59.6% in test [1] (at 50.0 µM); 96% (active) in test [2] (setting [7]); 99% (active) in test [2] (setting [8]); 46.2% in test [2] (at 50.0 µM). The growth inhibition was 97% (active) in test [3] (setting [7]); 99% (active) in test [3] (setting [8]); 50.8% in test [3] (at 50.0 µM); 97% (active) in test [4] (setting [7]); 99% (active) in test [4] (setting [8]); 55% in test [4] (at 50.0 µM). Moreover, the growth inhibition in test [5] (setting [7]) was 97% (active); in test [5] (setting [8]), 99% (active); in test [5] (at 50.0 µM), 50.3%; in test [6] (setting [7]), 97% (active); in test [6] (setting [8]) it was 99% (active); in test [6] (at 50.0 µM) it was 50.1%.
As to `O=[N+]([O-])/C(C(Cl)=C(Cl)Cl)=C(/Nc1ccccc1)SCc1ccccc1`, the growth inhibition in test [1] (setting [7]) was 32%; in test [1] (setting [8]) it was 100% (active); in test [1] (at 50.0 µM) it was 12.3%; in test [2] (setting [7]) it was 32%; in test [2] (setting [8]) it was 100% (active); in test [2] (at 50.0 µM) it was 26.1%. Moreover, the growth inhibition in test [3] (setting [7]) is 13%; in test [3] (setting [8]), 99% (active); in test [3] (at 50.0 µM) it was 18.9%; in test [4] (setting [7]) it was 21%; in test [4] (setting [8]), 97% (active); in test [4] (at 50.0 µM) it was 14.6%. For the same compound, the growth inhibition in test [5] (setting [7]) was 28%; in test [5] (setting [8]) it was 94% (active); in test [5] (at 50.0 µM), 43.4%; in test [6] (setting [7]), 38%; in test [6] (setting [8]), 100% (active); in test [6] (at 50.0 µM) it was 50.6%.
With `COC1=CC(=O)C(O)=C/C1=C\C=C\c1ccccc1`, the growth inhibition in test [1] (setting [7]) is 67%; in test [1] (setting [8]), 97% (active); in test [1] (at 50.0 µM) it was 95% (active); in test [2] (setting [7]), 59%; in test [2] (setting [8]) it was 99% (active); in test [2] (at 50.0 µM), 97% (active). The growth inhibition is 84% (active) in test [3] (setting [7]); 99% (active) in test [3] (setting [8]); 97% (active) in test [3] (at 50.0 µM); 50% in test [4] (setting [7]); 99% (active) in test [4] (setting [8]); 95.3% (active) in test [4] (at 50.0 µM). The growth inhibition in test [5] (setting [7]) is 36%; in test [5] (setting [8]), 98% (active); in test [5] (at 50.0 µM), 96.6% (active); in test [6] (setting [7]) it was 83% (active); in test [6] (setting [8]), 99% (active); in test [6] (at 50.0 µM) it was 96.8% (active).
For the compound `O=c1c2ccccc2c2ccccc2n1O`, the growth inhibition was 93% (active) in test [1] (setting [7]); 92% (active) in test [1] (setting [8]); 97.5% (active) in test [1] (at 50.0 µM); 95% (active) in test [2] (setting [7]); 95% (active) in test [2] (setting [8]); 97% (active) in test [2] (at 50.0 µM). The growth inhibition in test [3] (setting [7]) is 93% (active); in test [3] (setting [8]), 94% (active); in test [3] (at 50.0 µM), 96.5% (active); in test [4] (setting [7]), 76% (active); in test [4] (setting [8]) it was 89% (active); in test [4] (at 50.0 µM) it was 93.8% (active). Moreover, the growth inhibition in test [5] (setting [7]) is 88% (active); in test [5] (setting [8]), 91% (active); in test [5] (at 50.0 µM), 95% (active); in test [6] (setting [7]) it was 94% (active); in test [6] (setting [8]) it was 94% (active); in test [6] (at 50.0 µM) it was 98.3% (active).
`COc1ccc(C2C3=C(CC(C)(C)CC3=O)Oc3cc4c(cc32)OCO4)c(OC)c1` (stereo not given): the growth inhibition in test [1] (setting [7]) is 9%; in test [1] (setting [8]), 48%; in test [1] (at 50.0 µM) it was 52.4%; in test [2] (setting [7]), 16%; in test [2] (setting [8]), 27%; in test [2] (at 50.0 µM), 65.5%. For the same compound, the growth inhibition is 11% in test [3] (setting [7]); -17% in test [3] (setting [8]); 64.2% in test [3] (at 50.0 µM); 5% in test [4] (setting [7]); 20% in test [4] (setting [8]); 20.2% in test [4] (at 50.0 µM). The growth inhibition is 2% in test [5] (setting [7]); 52% in test [5] (setting [8]); 45.8% in test [5] (at 50.0 µM); 5% in test [6] (setting [7]); 14% in test [6] (setting [8]); 73% (active) in test [6] (at 50.0 µM).
On to `O=C(CC(=O)c1cc(Cl)ccc1O)c1cccnc1`, for which the growth inhibition in test [1] (setting [7]) is 2%; in test [1] (setting [8]) it was 95% (active); in test [1] (at 50.0 µM), 68%; in test [2] (setting [7]) it was 2%; in test [2] (setting [8]) it was 49%; in test [2] (at 50.0 µM), 17.9%. Further, the growth inhibition in test [3] (setting [7]) was 1%; in test [3] (setting [8]) it was 91% (active); in test [3] (at 50.0 µM) it was 49.9%; in test [4] (setting [7]), 7%; in test [4] (setting [8]) it was 49%; in test [4] (at 50.0 µM), -21.1%. The growth inhibition was 4% in test [5] (setting [7]); 94% (active) in test [5] (setting [8]); -16.1% in test [5] (at 50.0 µM); 2% in test [6] (setting [7]); 99% (active) in test [6] (setting [8]); 47% in test [6] (at 50.0 µM).
Regarding `CCc1ccc2ccc3ccc(CC)nc3c2n1`, the growth inhibition in test [1] (setting [7]) is 74% (active); in test [1] (setting [8]) it was 96% (active); in test [1] (at 50.0 µM), 96.9% (active); in test [2] (setting [7]), 85% (active); in test [2] (setting [8]), 94% (active); in test [2] (at 50.0 µM) it was 97.7% (active). The growth inhibition in test [3] (setting [7]) is 86% (active); in test [3] (setting [8]) it was 96% (active); in test [3] (at 50.0 µM), 97.8% (active); in test [4] (setting [7]), 72% (active); in test [4] (setting [8]), 91% (active); in test [4] (at 50.0 µM) it was 82.7% (active). For the same compound, the growth inhibition is 95% (active) in test [5] (setting [7]); 97% (active) in test [5] (setting [8]); 95.3% (active) in test [5] (at 50.0 µM); 85% (active) in test [6] (setting [7]); 96% (active) in test [6] (setting [8]); 97.7% (active) in test [6] (at 50.0 µM).
